Experimental data from PubChem BioAssay (Tox21).
Inconclusive results are not listed. Active and inactive are the calls of the source. Unless noted, calls come from the whole dose curve; as a rule, active = well fitted curve in the direction sought with a large enough effect in the repeat runs; inconclusive = weak or mixed curves; inactive = no such curve, though single readings can be large; an effect the other way counts as inactive or inconclusive.

Experiments:
[1] = biological target: Thyrotropin receptor (Homo sapiens) (UniProt P16473); assay: qHTS assay to identify small molecule antagonists of the thyroid stimulating hormone receptor (TSHR) signaling pathway (AID 1259385; calls by dose curve; note: nearly all actives have a fitted effect of over 20% in size)
Summary of the method: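 Antagonist mode: compound-treated TSHR-expressing HEK293 cells were stimulated with 1.5 ng/mL TSH (final) in presence of Ro20-1724 for 30 min at RT. HTRF cAMP detection after 1 h; each compound tested at 15 concentrations, triplicate.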

[2] = qHTS assay to identify small molecule agonists of the estrogen receptor alpha (ER-alpha) signaling pathway in the presence of an antagonist - cell viability counter screen (AID 1259386);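 note: series mostly up to about 92 µM; cells exposed to compounds for 22 h at 37 °C before the viability read; nearly all actives have a fitted effect of over 30% in size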
Summary of the method: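 Using estrogen-depleted VM7Luc4E2 cells, the 15-concentration compound series was applied together with 10.0nM ICI-182,780 and incubated 22hr at 37C/5% CO2. Cell viability was then scored by CellTiter-Fluor.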

[3] = biological target: Progesterone receptor (Homo sapiens) (UniProt P06401); assay: qHTS assay to identify small molecule agonists of the progesterone receptor (PR) signaling pathway (AID 1346784; calls by dose curve; note: nearly all actives have a fitted effect of over 30% in size)
Summary of the method: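 Reporter assay, GripTite PR-UAS-bla HEK 293T cells: 16 hr exposure to DMSO-dissolved compounds at 37C, 5% CO2, in steroid-depleted (2% charcoal-stripped FBS) medium; beta-lactamase measured by FRET fluorescence.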

[4] = biological target: Progesterone receptor (Homo sapiens) (UniProt P06401); assay: qHTS assay to identify small molecule antagonists of the progesterone receptor (PR) signaling pathway (AID 1346795; active = well fitted inhibition curve with a large enough effect in the signal ratio in the repeat runs, not every such curve was filed as active; the % refers to the signal ratio)
Summary of the method: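 Stimulus R5020 at 1 nM final; cells HEK293T PR-UAS-bla; medium with 2% charcoal-stripped FBS; compound exposure 16 hr at 37C, 5% CO2; detection by FRET beta-lactamase substrate, 2 hr, room temperature.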

[5] = qHTS assay to identify small molecule antagonists of the progesterone receptor (PR) signaling pathway - cell viability counter screen (AID 1346798); note: series mostly up to about 92 µM; nearly all actives have a fitted effect of over 50% in size
Summary of the method: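 In the same plates used for the beta-lactamase readout, cell viability of compound- and R5020-treated PR-UAS-bla HEK293T cells (16 hr, 37C) was assessed by CellTiter-Glo luminescence.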

[6] = qHTS assay to identify small molecule agonists of the progesterone receptor (PR) signaling pathway - cell viability counter screen (AID 1346799; calls by dose curve; note: nearly all actives have a fitted effect of over 45% in size)
Summary of the method: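 Multiplexed viability read: CellTiter-Glo luminescence, 30 min RT, following LiveBLAzer FRET measurement on PR-UAS-bla HEK293T cells exposed to compounds 16 hr.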

[7] = qHTS assay to identify small molecule antagonists of the TGF-beta/Smad signaling pathway - cell viability counter screen (AID 1346824); note: nearly all actives have a fitted effect of over 50% in size
Summary of the method: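 Cytotoxicity counter-screen run in the same wells as the beta-lactamase Smad reporter read: CellTiter-Glo luminescence after 30 min at room temperature. HEK 293T SBE-bla cells had 5 hr compound exposure at 37 C with TGF-beta1 (0.25 ng/mL stock).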

[8] = qHTS assay to identify small molecule agonists of the TGF-beta/Smad signaling pathway - cell viability counter screen (AID 1346829); note: top concentration of the series differs between compounds; nearly all actives have a fitted effect of over 45% in size
Summary of the method: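 Compound-treated SBE-bla HEK 293T cells (5 hr, 37 C) were assessed for viability with CellTiter-Glo in parallel with the reporter read.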

[9] = qHTS assay to identify small molecule agonists of the TGF-beta/Smad signaling pathway (AID 1346859; active = well fitted activation curve with a large enough effect in the signal ratio in the repeat runs, not every such curve was filed as active; the % refers to the signal ratio; note: series mostly up to about 77 µM)
Summary of the method: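 Screening used HEK 293T SBE-bla cells at 4,000/well. Test agents: 5 hr, 37 C. Detection: FRET substrate, 2 hr RT, then excitation 405 nm with emissions at 460 and 530 nm.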

[10] = biological target: Thyrotropin-releasing hormone receptor (Homo sapiens) (UniProt P34981); assay: qHTS assay to identify small molecule antagonists of the thyrotropin-releasing hormone receptor (TRHR) signaling pathway (AID 1346877; active = well fitted inhibition curve with a large enough effect in the repeat runs, not every such curve was filed as active; note: series mostly up to about 51 µM)
Summary of the method: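 Calcium signal in dye-loaded TRHR/HEK293 cells; compounds added 5 min before TRH (1 nM final); fluorescence monitored 3 min at 1 s steps.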
% is set by controls: 0 for no effect and ±100 for the full control effect.

Sequence of Thyrotropin receptor (Homo sapiens) (P16473 whole entry, looked up): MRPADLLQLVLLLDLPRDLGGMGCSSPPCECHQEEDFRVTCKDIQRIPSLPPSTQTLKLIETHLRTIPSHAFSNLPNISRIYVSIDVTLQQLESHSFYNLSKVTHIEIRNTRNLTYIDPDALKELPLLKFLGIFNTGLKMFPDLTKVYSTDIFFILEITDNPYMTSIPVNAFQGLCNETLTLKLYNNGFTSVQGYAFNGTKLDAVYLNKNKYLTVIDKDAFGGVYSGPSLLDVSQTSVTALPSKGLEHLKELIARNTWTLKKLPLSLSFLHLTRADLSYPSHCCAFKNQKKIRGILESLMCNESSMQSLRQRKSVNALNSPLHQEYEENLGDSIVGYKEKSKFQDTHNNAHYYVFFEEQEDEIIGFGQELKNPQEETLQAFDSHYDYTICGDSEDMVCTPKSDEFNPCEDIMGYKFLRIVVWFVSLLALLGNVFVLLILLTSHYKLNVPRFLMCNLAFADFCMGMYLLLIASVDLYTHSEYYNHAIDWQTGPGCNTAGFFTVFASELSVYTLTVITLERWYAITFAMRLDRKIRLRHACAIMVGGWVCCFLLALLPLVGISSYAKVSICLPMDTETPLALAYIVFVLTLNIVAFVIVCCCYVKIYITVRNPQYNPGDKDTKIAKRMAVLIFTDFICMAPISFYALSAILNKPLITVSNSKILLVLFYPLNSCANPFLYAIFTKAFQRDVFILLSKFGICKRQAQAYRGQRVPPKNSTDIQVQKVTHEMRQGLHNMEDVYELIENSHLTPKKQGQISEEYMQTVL
Sequence of Thyrotropin-releasing hormone receptor (Homo sapiens) (P34981 whole entry, looked up): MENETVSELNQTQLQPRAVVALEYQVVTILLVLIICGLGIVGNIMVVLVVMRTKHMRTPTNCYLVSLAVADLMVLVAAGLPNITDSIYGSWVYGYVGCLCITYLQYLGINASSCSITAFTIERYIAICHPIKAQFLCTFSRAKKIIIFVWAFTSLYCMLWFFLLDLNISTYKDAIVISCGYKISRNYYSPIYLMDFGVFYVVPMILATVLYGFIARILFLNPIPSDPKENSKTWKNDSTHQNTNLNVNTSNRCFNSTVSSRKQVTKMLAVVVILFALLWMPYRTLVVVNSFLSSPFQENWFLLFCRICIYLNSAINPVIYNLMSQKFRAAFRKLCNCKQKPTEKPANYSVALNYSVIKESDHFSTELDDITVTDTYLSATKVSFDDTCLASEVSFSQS
Sequence of Progesterone receptor (Homo sapiens) (P06401 whole entry, looked up): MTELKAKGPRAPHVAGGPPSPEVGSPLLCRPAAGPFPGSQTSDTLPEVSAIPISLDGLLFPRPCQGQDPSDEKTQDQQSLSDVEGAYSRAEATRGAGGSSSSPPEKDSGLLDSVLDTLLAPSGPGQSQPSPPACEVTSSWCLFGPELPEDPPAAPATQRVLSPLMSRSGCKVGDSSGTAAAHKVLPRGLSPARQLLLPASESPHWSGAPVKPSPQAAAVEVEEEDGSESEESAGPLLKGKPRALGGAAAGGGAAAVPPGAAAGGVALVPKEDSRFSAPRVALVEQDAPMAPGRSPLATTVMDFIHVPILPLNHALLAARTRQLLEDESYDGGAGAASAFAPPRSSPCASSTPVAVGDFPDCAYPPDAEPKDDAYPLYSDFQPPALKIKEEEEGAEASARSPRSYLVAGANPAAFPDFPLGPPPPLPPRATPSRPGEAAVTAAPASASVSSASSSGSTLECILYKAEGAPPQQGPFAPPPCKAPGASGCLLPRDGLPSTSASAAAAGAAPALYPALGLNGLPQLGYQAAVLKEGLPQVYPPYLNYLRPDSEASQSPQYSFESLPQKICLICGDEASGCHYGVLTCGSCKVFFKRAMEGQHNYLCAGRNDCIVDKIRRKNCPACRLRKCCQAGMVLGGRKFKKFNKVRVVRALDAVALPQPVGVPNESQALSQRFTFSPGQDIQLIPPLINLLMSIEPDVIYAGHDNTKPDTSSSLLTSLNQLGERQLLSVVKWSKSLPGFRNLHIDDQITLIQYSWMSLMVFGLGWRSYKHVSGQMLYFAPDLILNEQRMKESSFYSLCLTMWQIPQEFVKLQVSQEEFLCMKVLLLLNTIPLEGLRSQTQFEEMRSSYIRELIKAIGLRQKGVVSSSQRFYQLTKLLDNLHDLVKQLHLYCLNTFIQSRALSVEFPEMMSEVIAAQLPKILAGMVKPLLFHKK

CCc1cccc2c(CCO)c[nH]c12
inactive: Potency [1] | Potency [2] | Potency [3] | Potency [4] | Potency [5] | Potency [6] | Potency [7] | outcome [8] | outcome [9] | outcome [10]

N[C@@H](C(=O)N[C@@H]1C(=O)N2C(C(=O)O)=C(Cl)CS[C@H]12)c1ccccc1
inactive: activity change, negative = inhibition [1] 1.57% [at 8.39 µM] | activity change, negative = cytotoxicity [2] -0.6% [at 8.39 µM] | activation [3] 0.163% [at 8.39 µM] | activity change, negative = inhibition [4] 5.57% [at 8.39 µM] | activity change, negative = cytotoxicity [5] 1.94% [at 8.39 µM] | activity change, negative = cytotoxicity [6] -11.1% [at 8.39 µM] | viability change, negative = cytotoxic [7] -15% [at 6.97 µM] | activity change, negative = cytotoxicity [8] -0.75% [at 6.97 µM] | activation [9] 1.83% [at 6.97 µM] | activity, negative = inhibition [10] 1.85% [at 4.65 µM]

Nc1cc(=O)[nH]c(N)n1
inactive: Potency [1] | Potency [2] | Potency [3] | Potency [4] | Potency [5] | Potency [6] | Potency [7] | outcome [8] | outcome [9] | outcome [10]

CC(C)CNCC(C)C
inactive: Potency [1] | Potency [2] | Potency [3] | Potency [4] | Potency [5] | Potency [6] | Potency [7] | outcome [8] | outcome [9] | outcome [10]

OC[C@]1(O)OC[C@@H](O)[C@H](O)[C@@H]1O
inactive: Potency [1] | Potency [2] | Potency [3] | Potency [4] | Potency [5] | Potency [6] | Potency [7] | outcome [8] | outcome [9] | outcome [10]

CC1(C)CO[C@@H](CC(=O)O)CN1
inactive: Potency [1] | Potency [2] | Potency [3] | Potency [4] | Potency [5] | Potency [6] | Potency [7] | outcome [8] | outcome [9] | outcome [10]

N=C(N)c1ccccc1
inactive: Potency [1] | Potency [2] | Potency [3] | Potency [4] | Potency [5] | Potency [6] | Potency [7] | outcome [8] | outcome [9] | outcome [10]

CC(C)(O)C#CC(C)(C)O
inactive: Potency [1] | Potency [2] | Potency [3] | Potency [4] | Potency [5] | Potency [6] | Potency [7] | outcome [8] | outcome [9] | outcome [10]

CCN1CCC[C@H]1CNC(=O)c1cc(S(N)(=O)=O)ccc1OC
inactive: Potency [1] | Potency [2] | Potency [3] | Potency [4] | Potency [5] | Potency [6] | Potency [7] | outcome [8] | outcome [9] | outcome [10]

CCCCCCCCCCCCCCCCC
inactive: Potency [1] | Potency [2] | Potency [3] | Potency [4] | Potency [5] | Potency [6] | Potency [7] | outcome [8] | outcome [9] | outcome [10]

CC(=O)N(CC(O)CO)c1c(I)c(C(=O)NCCO)c(I)c(C(=O)NCC(O)CO)c1I (stereo not drawn)
inactive: Potency [1] | Potency [2] | Potency [3] | Potency [4] | Potency [5] | Potency [6] | Potency [7] | outcome [8] | outcome [9] | outcome [10]

CCCCCCOC(=O)CCCCC(=O)OCCCCCC
inactive: Potency [1] | Potency [2] | Potency [3] | Potency [4] | Potency [5] | Potency [6] | Potency [7] | outcome [8] | outcome [9] | outcome [10]

O=C1CCCCCCCCCCCN1
inactive: Potency [1] | Potency [2] | Potency [3] | Potency [4] | Potency [5] | Potency [6] | Potency [7] | outcome [8] | outcome [9] | outcome [10]

C=CCOCC(CC)(CO)COCC=C
inactive: Potency [1] | Potency [2] | Potency [3] | Potency [4] | Potency [5] | Potency [6] | Potency [7] | outcome [8] | outcome [9] | outcome [10]

CC(C)c1cc2c(cc1S(=O)(=O)O)[C@@]1(C)CCC[C@@](C)(C(=O)O)[C@@H]1CC2
inactive: Potency [1] | Potency [2] | Potency [3] | Potency [4] | Potency [5] | Potency [6] | Potency [7] | outcome [8] | outcome [9] | outcome [10]

C[N+](C)(C)CC(O)CC(=O)[O-] (stereo not drawn)
inactive: Potency [1] | Potency [2] | Potency [3] | Potency [4] | Potency [5] | Potency [6] | Potency [7] | outcome [8] | outcome [9] | outcome [10]

CC(C)=CCCC(C)CC(=O)O (stereo not drawn)
inactive: Potency [1] | Potency [2] | Potency [3] | Potency [4] | Potency [5] | Potency [6] | Potency [7] | outcome [8] | outcome [9] | outcome [10]

CCO[Si](CCC1CCC2OC2C1)(OCC)OCC (stereo not drawn)
inactive: Potency [1] | Potency [2] | Potency [3] | Potency [4] | Potency [5] | Potency [6] | Potency [7] | outcome [8] | outcome [9] | outcome [10]

CCC(=O)OC(C)c1ccccc1 (stereo not drawn)
inactive: Potency [1] | Potency [2] | Potency [3] | Potency [4] | Potency [5] | Potency [6] | Potency [7] | outcome [8] | outcome [9] | outcome [10]

Cn1cc(S(C)=O)c(=O)c2ccc(F)cc21 (stereo not drawn)
inactive: Potency [1] | Potency [2] | Potency [3] | Potency [4] | Potency [5] | Potency [6] | Potency [7] | outcome [8] | outcome [9] | outcome [10]

COC(=O)CCSCCC(=O)OC
inactive: Potency [1] | Potency [2] | Potency [3] | Potency [4] | Potency [5] | Potency [6] | Potency [7] | outcome [8] | outcome [9] | outcome [10]

CCN1CCC[C@H]1CNC(=O)c1c(O)c(Cl)cc(Cl)c1OC
inactive: Potency [1] | Potency [2] | Potency [3] | Potency [4] | Potency [5] | Potency [6] | Potency [7] | outcome [8] | outcome [9] | outcome [10]

O=C(c1ccccc1)C1CCCCC1
inactive: Potency [1] | Potency [2] | Potency [3] | Potency [4] | Potency [5] | Potency [6] | Potency [7] | outcome [8] | outcome [9] | outcome [10]

CC[N+](C)(C)c1cccc(O)c1
inactive: Potency [1] | Potency [2] | Potency [3] | Potency [5] | Potency [6] | Potency [7] | outcome [8] | outcome [9]
